# According to PubChem BioAssay:
# Where “and” joins values, the source holds several entries; their conditions need not be identical. Equal values may be shown once. Calls of active or inactive are those of the source. Unless noted, no stated cut-off is given here; in the data, active means inhibition above about 80%; inactive means the rest.
# How the values were obtained:
# [1] = viability loss with induced miR-34 in A549 – imaging, A549 dox-inducible miR-34, nuclei and caspase counts, primary screen (AID 1347080;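 active means compounds whose cell count with miR-34 switched on is under 0.7 times the count with it off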); conditions: A549 miR-34 inducible, Hoechst nuclei count, 48 h
# [2] = galactose survival enhancers in mitochondrial complex I cybrids – cell-based, galactose medium, ATP luminescence, primary screen (AID 1645843;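 active means z-score of at least 1.8 in each of two replicates, scored against plate mean and spread of sample wells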;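 further: positive z means more ATP and so rescue of galactose-driven cybrid death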); conditions: complex I mutant cybrid cells, 72 h, stronger effect = higher value
# [3] = growth inhibition, single agent or in combination, cell-based, chromothripsis tumors, cisplatin or BGB combos (AID 1671449); conditions: LFS_MB_P medulloblastoma cells;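 further: cells exposed for 96 hours; 0% = vehicle DMSO and 100% = killing by high DMSO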
# [4] = growth inhibition, single agent and combos, cell-based, chromothripsis tumors, cisplatin or BGB combos (AID 1671450); conditions: HDN33 neuroblastoma cells, stronger effect = higher value;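 further: cells exposed to compound for four days; 0% = vehicle DMSO and 100% = cell killing by high DMSO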
# [5] = growth inhibition, single agents and combos, ICB984, cell-based, cisplatin or BGB combos, synergistic combos for chromothripsis tumors (AID 1671451; call rule not given here;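 further: cells exposed for 96 hours before readout; 0% = vehicle DMSO and 100% = killing by high DMSO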); conditions: ICB984 medulloblastoma cells, drug combinations, stronger effect = higher value
# [6] = growth inhibition, single agents and combos, LFS_MB_1R, cell-based, cisplatin or BGB combos, synergistic combos for chromothripsis tumors (AID 1671452); conditions: LFS_MB_1R medulloblastoma cells, stronger effect = higher value;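 further: cells exposed for 96 hours before readout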
# [7] = growth inhibition, single agents and combos, HTB85, cell-based, BGB or cisplatin IC20 combos, synergistic combos for chromothripsis tumors (AID 1671453); conditions: HTB85 osteosarcoma cells, drug combinations, stronger effect = higher value;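 further: cells exposed for 96 hours before readout; 0% = vehicle DMSO and 100% = high DMSO killing control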
# [8] = growth inhibition, single agents and combos, CRL2098, cell-based, BGB or cisplatin IC20 combos, synergistic combos for chromothripsis tumors (AID 1671454); conditions: CRL2098 osteosarcoma cells, drug combinations, stronger effect = higher value;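 further: cells exposed for 96 h before readout; 0% = vehicle DMSO and 100% = killing by high DMSO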
# [9] = growth inhibition, single agents and combos, HD-MB03, cell-based, BGB or cisplatin IC20 combos, synergistic combos for chromothripsis tumors (AID 1671455; in the data active means inhibition above about 83%;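 further: 0% = vehicle DMSO and 100% = high DMSO as cytotoxic control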); conditions: HD-MB03 medulloblastoma cells, stronger effect = higher value
# [10] = growth inhibition, single agents and combos, UWB1.289, cell-based, BGB or cisplatin combos, synergistic combos for chromothripsis tumors (AID 1671456); conditions: UWB1.289 ovarian carcinoma cells, stronger effect = higher value;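 further: cells exposed to compound for four days; 0% = vehicle DMSO and 100% = killing by high DMSO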
# [11] = growth inhibition, single agents and combos, LFS_MB_2R, cell-based, cisplatin combos, synergistic combos for chromothripsis tumors (AID 1671457); conditions: LFS_MB_2R medulloblastoma cells, stronger effect = higher value;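 further: cells exposed to compound for four days before readout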
# [12] = growth inhibition, MDA-MB-436, cell-based, BGB or cisplatin combos, synergistic combos for chromothripsis tumors (AID 1671458; call rule not given here;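 further: cells exposed for 96 hours; 0% = vehicle DMSO and 100% = killing by high DMSO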); conditions: MDA-MB-436 breast carcinoma growth inhibition, drug combinations, stronger effect = higher value
# [13] = UWB1.289_BRCA1 ovarian cancer growth, cell-based, BGB or cisplatin combinations (AID 1671459); conditions: UWB1.289 BRCA1 ovarian carcinoma, drug combinations, stronger effect = higher value
# [14] = drug combination toxicity in non-malignant astrocytes – cell-based, BGB or cisplatin IC20 combos, cytotoxicity control for chromothriptic childhood tumor combination screen (AID 1671460); conditions: Human astrocytes, viability inhibition, drug combinations, at 0.5 µM, stronger effect = higher value;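 further: cells exposed to compounds for 96 hours before viability readout; 0% = vehicle and 100% = killing control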
# [15] = BT084 cell growth, single and combined drugs, ICGC_MB145, cisplatin and BGB IC40 combos (AID 1671461); conditions: BT084 medulloblastoma cells, drug combinations, stronger effect = higher value;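 further: cells exposed to drugs for 96 hours; 0% = vehicle DMSO and 100% = high DMSO full killing control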
# [16] = RCMB18 cell growth, single agent and combined, cisplatin and BGB IC40 combos (AID 1671462); conditions: RCMB18 medulloblastoma cells, stronger effect = higher value;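 further: cells exposed to compound for four days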
# [17] = CRL1545 cell growth, single agent and combined, cisplatin and BGB IC20 combos (AID 1671464); conditions: CRL1545 osteosarcoma cells, stronger effect = higher value;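 further: cells exposed to compound for 96 hours before readout; 0% = vehicle DMSO and 100% = high DMSO killing control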
# [18] = measured here: combination with BGB IC40, at 0.05 µM
# [19] = measured here: with BGB IC20 combination, at 0.5 µM
# [20] = measured here: with cisplatin IC20 combination, at 0.5 µM
# [21] = measured here: combination with cisplatin, at 0.5 µM
# [22] = measured here: combination with cisplatin, at 5 µM
smiles,measurement,setting,value
COc1c(N2CC3CCCNC3C2)c(F)cc2c(=O)c(C(=O)O)cn(C3CC3)c12 (stereo not drawn),fold change,"[1]; stronger effect = lower value, cell number ratio, induced over uninduced",0.906 (inactive)
same,fold change,[1]; measured here: relative caspase fold change +Dox/-Dox,1.2
same,cell count,"[1]; measured here: total cells with miR-34 induction, stronger effect = lower value",9060
same,cell count,[1]; measured here: total cells without miR-34 induction,10000
same,z-score,[2],0.965 (inactive)
same,inhibition,"[3]; at 0.5 µM, stronger effect = higher value",79.9% (inactive) and -20.5% (inactive)
same,inhibition,"[3]; measured here: combination with BGB IC20, at 0.005 µM",-24.3% and -13.6%
same,inhibition,"[3]; measured here: combination with BGB IC40, at 0.005 µM",-13.7% and -15.3%
same,inhibition,[3]; [18],-23.7% and -12.1%
same,inhibition,"[3]; measured here: combination with cisplatin, at 0.5 µM, stronger effect = higher value",118% and -28.2%
same,inhibition,"[3]; measured here: combination with cisplatin, at 5 µM, stronger effect = higher value",-54.4% and -21.2%
same,inhibition,"[4]; BGB combo, at 5 µM",16.5% and -16.1%
same,inhibition,[4]; at 0.5 µM,-17.5% (inactive) and 7.5% (inactive)
same,inhibition,"[4]; cisplatin combo, at 5 µM",-9.22% and 17.7%
same,inhibition,[4]; [19],-4.15% and 11.4%
same,inhibition,[4]; [20],-25.5% and 15.3%
same,inhibition,"[4]; single agent, at 5 µM",17.2% and 9.26%
same,inhibition,"[5]; BGB IC20 combo, at 0.005 µM",-0.325% and -11.1%
same,inhibition,"[5]; BGB IC40 combo, at 0.005 µM",-5.95% and -17.1%
same,inhibition,"[5]; BGB IC40 combo, at 0.05 µM",-19.5% and -21.1%
same,inhibition,[5]; at 0.5 µM,-10.7% (inactive) and -20.7% (inactive)
same,inhibition,"[5]; cisplatin combo, at 0.05 µM",-23.8% and -21.1%
same,inhibition,"[5]; cisplatin combo, at 0.5 µM",-1.29% and -29.2%
same,inhibition,"[5]; cisplatin combo, at 5 µM",-29.8% and -8.73%
same,inhibition,"[5]; measured here: 5 uM single agent, at 5 µM",-4.57% and 0.836%
same,inhibition,[6]; at 0.5 µM,-18.3% (inactive) and -14.3% (inactive)
same,inhibition,[6]; [18],-0.314% and -2.89%
same,inhibition,[6]; [21],-10.2% and 25.8%
same,inhibition,[6]; [22],-57.1% and -57%
same,inhibition,[7]; at 0.5 µM,-1.92% (inactive) and -17.4% (inactive)
same,inhibition,"[7]; measured here: with BGB IC20, at 0.5 µM",0.476% and -45.2%
same,inhibition,"[7]; measured here: with BGB IC20, at 5 µM",-14.2% and 1.64%
same,inhibition,"[7]; measured here: with cisplatin IC20, at 0.5 µM",-4.9% and -17.9%
same,inhibition,"[7]; measured here: with cisplatin IC20, at 5 µM",-35.3% and -0.109%
same,inhibition,"[7]; single agent, at 5 µM",12% and -3.92%
same,inhibition,[8]; at 0.5 µM,-38.5% (inactive) and -21% (inactive)
same,inhibition,"[8]; measured here: combination with BGB at IC20, at 0.5 µM",-15.6% and -12.1%
same,inhibition,"[8]; measured here: combination with cisplatin at IC20, at 0.5 µM",-75% and -24%
same,inhibition,[9]; at 0.5 µM,-1.44% (inactive) and -1.69% (inactive)
same,inhibition,"[9]; measured here: combo with BGB at IC20, at 0.5 µM",-9.81% and -2.86%
same,inhibition,"[9]; measured here: combo with cisplatin at IC20, at 0.5 µM",5.04% and -2.25%
same,inhibition,[10]; at 0.5 µM,0.61% (inactive) and 5% (inactive)
same,inhibition,"[10]; measured here: inhibition with BGB combination, at 0.05 µM",-8.87% and -16%
same,inhibition,"[10]; measured here: inhibition with cisplatin combination, at 0.05 µM",-17.8% and -13.4%
same,inhibition,[11]; at 0.5 µM,-15.9% (inactive) and -16.5% (inactive)
same,inhibition,[11]; [21],-17.1% and -8.11%
same,inhibition,[11]; [22],-13.1% and -7.1%
same,inhibition,[12]; at 0.5 µM,-3.8% (inactive) and -6.04% (inactive)
same,inhibition,"[12]; measured here: BGB combination, at 0.5 µM",-11.6% and -4.26%
same,inhibition,"[12]; measured here: BGB combination, at 5 µM",-20.6% and -9.9%
same,inhibition,"[12]; measured here: cisplatin combination, at 0.5 µM",-1.34% and -15%
same,inhibition,"[12]; measured here: cisplatin combination, at 5 µM",-28.3% and -11.1%
same,inhibition,"[13]; BGB combination, concentration series, at 5 µM",5.74% and 12.9%
same,inhibition,[13]; at 0.5 µM,-0.42% (inactive) and 3.8% (inactive)
same,inhibition,"[13]; cisplatin combination, concentration series, at 5 µM",1.62% and 11.9%
same,inhibition,[14],9.7% (inactive) and 6.47% (inactive)
same,inhibition,[14]; measured here: combo with BGB IC20,1.83% and 2.24%
same,inhibition,[14]; measured here: combo with cisplatin IC20,4.24% and 3.81%
same,inhibition,[15]; at 0.5 µM,-19% (inactive) and -8.29% (inactive)
same,inhibition,"[15]; cisplatin combination, at 0.5 µM",-46.7% and 7.45%
same,inhibition,"[15]; cisplatin combination, at 5 µM",-18.8% and -23%
same,inhibition,"[15]; measured here: BGB IC40 combination 0.05 uM, at 0.05 µM",-35.2% and -12.7%
same,inhibition,"[15]; single agent, at 5 µM",-4.05% and -7.99%
same,inhibition,[16]; at 0.5 µM,-5.76% (inactive) and -15.1% (inactive)
same,inhibition,"[16]; cisplatin combo, at 5 µM",-131% and -3.44%
same,inhibition,"[16]; measured here: BGB IC40 combination, at 0.05 µM",9.3% and -24.7%
same,inhibition,[16]; [21],-0.114% and -16.6%
same,inhibition,"[16]; single agent, at 5 µM",-15% and -12.8%
same,inhibition,[17]; at 0.5 µM,10.4% (inactive) and -25.5% (inactive)
same,inhibition,[17]; [19],13% and -1.64%
same,inhibition,[17]; [20],7.59% and -37.4%
same,inhibition,"[17]; single agent, at 0.05 µM",-39.6% and 17%
same,inhibition,"[17]; single agent, at 5 µM",-7.8% and 21.6%
